Sampled rows, rich in hits. Any-hit rate of the full collection: about 3%.
IP6K1 inh: Primary qHTS assay for small molecule inhibitors of Inositol hexaphosphate kinase 1 (IP6K1); Inositol hexakisphosphate kinase 1 (Homo sapiens), Q92551; IP6K1 kinase, ADP-Glo luminescence, 2 h; active compounds read low; activity change, % (series mostly up to about 58 µM); actives 0.81% (n = 140,000); in the data active = activity change below about -25%
Target sequence (Q92551 whole entry, looked up): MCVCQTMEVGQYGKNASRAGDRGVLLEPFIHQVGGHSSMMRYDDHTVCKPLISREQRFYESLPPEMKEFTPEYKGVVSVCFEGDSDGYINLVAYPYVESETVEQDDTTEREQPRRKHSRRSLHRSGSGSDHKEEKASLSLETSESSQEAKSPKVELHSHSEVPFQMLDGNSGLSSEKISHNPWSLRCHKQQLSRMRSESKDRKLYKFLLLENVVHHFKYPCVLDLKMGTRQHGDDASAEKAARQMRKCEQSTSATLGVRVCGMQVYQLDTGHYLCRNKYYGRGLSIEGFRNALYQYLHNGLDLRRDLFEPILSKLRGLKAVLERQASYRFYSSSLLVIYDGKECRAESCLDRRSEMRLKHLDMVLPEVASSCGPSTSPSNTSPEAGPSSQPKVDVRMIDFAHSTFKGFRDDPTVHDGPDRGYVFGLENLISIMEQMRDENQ
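ADP-Glo luminescence measures ADP made by human IP6K1 during a 2 h RT reaction with ATP/IP6 (mix at 1.3 mM/130 uM); top library doses 57.5 and 19.1 uM final.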
SNCA expr inh: Primary qHTS assay for inhibitors of alpha-synuclein gene (SNCA) expression; HEK-293 SNCA-luciferase knock-in, luminescence, 24 h; Potency, µM (titrated, usually from 57.2 µM), usual class: inhibitors; actives 0.17% (n = 140,000); note: nearly all actives have a fitted effect of over 45% in size
KDM5B inhibitor: Primary screen for KDM5B Histone Demethylases FDH-coupled qHTS | Lysine-specific demethylase 5B (Homo sapiens), Q9UGL1 | KDM5B demethylase, FDH-coupled NADH fluorescence (FDH is formaldehyde dehydrogenase) | Potency, µM (top dose mostly 57.7 µM), usual class: inhibitors | AID 1347165, 2019 | actives 2.6% (n = 220,000); note: nearly all actives have a fitted effect of over 70% in size
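Here, H3K4me3 peptide (12.5 µM in substrate mix) is demethylated by KDM5BΔAP, 200 nM final, after 10 min compound exposure. Formaldehyde product is coupled through FDH (0.25 U/mL in mix) to NADH fluorescence; 30-min ΔRFU feeds dose-response curves.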
SNCA viab count: GF-AFC viability counterscreen for inhibitors of alpha-synuclein gene (SNCA) expression | HEK-293-SNCA-luc viability, GF-AFC fluorescence, 24 h | Potency, µM (highest dose often 57.1 µM), usual class: cytotoxic | actives 0.12% (n = 150,000) | AID 1671193, 2021; note: nearly all actives have a fitted effect of over 30% in size
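HEK-293-SNCA-luc cells (1500/well) plated 24 h, then exposed 24 h to a dilution series; GF-AFC added 30 min at 37C, fluorescence 405/540 nm; normalised to medium-only and DMSO wells, Hill fit.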
Numbers stand for hits; i = inactive; ? = inconclusive; nt = not tested or not shown; + = active, no number; ! = repeats disagree; [ ] = dose if it differs, or a comment. Unless noted, calls come from the whole dose curve; as a rule, active = well fitted curve in the direction sought with a large enough effect; inconclusive = small, poorly fitted or top-dose-only effect, or another doubt; inactive = no such curve, though single readings can be large; an effect the other way counts as inactive or inconclusive.

SMILES | IP6K1 inh | SNCA expr inh | KDM5B inhibitor | SNCA viab count
COc1nc2nc(CCc3ccccc3)n(C)c2cc1-c1cccc(NC(C)=O)c1 | i | i | 35µM | ?
Cc1cc(C)c(CNC(=O)c2nc(Nc3ccccc3)cc3[nH]ccc23)c(=O)[nH]1 | i | i | 15.8µM | i
Cc1cccc(-n2nc(-c3c(C)nc4scc(CC(=O)N5CCOCC5)n4c3=O)cc2C)c1 | i | i | 28µM | i
CN(C)CC(=O)Nc1ccc(OC2CCN(C)CC2)nc1 | i | i | i | i
CC(C)(C)c1nc(C(=O)NCc2cccnc2)n2ccccc12 | i | i | 100µM | i
Cc1cccc(CN2CCNc3cnc(OCc4cccnc4)cc3C2)c1 | i | i | 18µM | i
COCCn1cnnc1CCNC(=O)c1oc2cc(OC)ccc2c1C | i | i | 28µM | i
COc1ccc(C)cc1NC(=O)N1CCN(C)C2(CCC(=O)N(C)CC2)C1 (stereo not drawn) | i | i | i | i
c1ccc2cc(-c3nc(C4CCOC4)no3)ncc2c1 (stereo not drawn) | i | i | ? | i
OC[C@H]1C[C@@H](NCc2cccc(Cl)c2)[C@H](O)[C@@H]1O | i | i | ? | i
Cc1cc(C(=O)OCC(=O)Nc2ccccc2C)c2ccccc2n1 | nt | nt | i | nt
O=C1c2cnc(-c3ccc(F)cc3F)nc2OCCN1Cc1ccc(F)cc1F | i | i | i | i
COc1ccc(-c2ccc3c(c2)C(=O)N2CC[C@H](NC(=O)C4CCCC4)[C@H]2C(=O)N3)cc1 | i | i | ? | i
Cc1[nH]c(=O)c(C#N)cc1C(=O)N1CCCC2(CCC(=O)N(C3CC3)C2)C1 (stereo not drawn) | i | i | 28µM | i
COc1cccc(CN2CCNc3cnc(OCc4cccnc4)cc3C2)c1 | i | i | 35µM | i
Cc1ccc(C)c(C(=O)Nc2ccc(N(C)C)cc2)c1 | nt | nt | i | nt
CN1Cc2c(cc(N3CCOCC3)nc2-c2cnn(C)c2)C1=O | i | i | 40µM | i
Cc1ccccc1COC(=O)C1Cc2ccccc2C(=O)O1 (stereo not drawn) | nt | nt | i | nt
O=C1COc2ccc(-c3ccncc3)nc2CN1Cc1ccccc1F | i | i | 35.5µM | i
N#C/C(=C/c1ccc(-c2ccccc2)cc1)C(=O)Nc1ccc(N2CCOCC2)cc1 | nt | nt | i | nt
O=C(NCc1cccc(C(F)(F)F)c1)c1ccc2nccn2c1 | i | i | 35.5µM | i
CCCc1noc(-c2cccn3c(CNC(=O)Cc4ccccc4OC)nnc23)n1 | i | i | i | i
COCCn1ccc2c(C3=CCOCC3)nc(-c3cccc(N[S+](C)(=O)[O-])c3)cc21 | i | i | i | i
COc1ccc(-c2cc(NCCO)nc3[nH]ccc23)cc1C(F)(F)F | i | i | ? | i
COc1ccc(-c2nc(N3CCOCC3)cc3c2CN(Cc2ccccc2)C3=O)cn1 | i | i | 35.5µM | i
SMILES | IP6K1 inh | SNCA expr inh | KDM5B inhibitor | SNCA viab count
O=C(c1ccc2cc[nH]c2c1)N1C[C@@H](CO)[C@H](c2nc(C3CC3)no2)C1 | i | i | 32µM | i
O=C(NCc1ccnc2[nH]ccc12)c1ccccc1F | i | i | ? | i
CCOC(=O)CSc1nc2c(c(=O)[nH]c(=O)n2C)n1C(C)C | nt | nt | i | nt
O=C(Cc1ccccc1F)NC1CCN(C2CC2)C1 (stereo not drawn) | nt | nt | i | nt
COc1ccc(NS(=O)(=O)c2cc(C(=O)N3CCc4sccc4C3)ccc2Cl)cc1 | nt | nt | i | nt
Cc1nc(CN2CC3(CCN(C)C3)c3cc(C(=O)Nc4ccc(F)cc4)ccc32)cs1 (stereo not drawn) | i | i | 25.1µM | i
C[S+](=O)([O-])Nc1cccc(-c2cc(-c3cccnc3)c3cncn3c2)c1 | i | i | 35µM | i
CC(=O)c1ccc(NC(=O)C23CC4CC(CC(C4)C2)C3)cc1 | nt | nt | i | nt
CCc1noc(-c2ccn3c(CNC(=O)c4cc(F)cc(F)c4)nnc3c2)n1 | i | i | 25µM | i
Cc1nc2sc3c(c2c(-c2ccc(Cl)cc2)c1C(N)=O)CCC3 | nt | nt | i | nt
CCCNC(=O)N1CC[C@@H](CC(=O)O)[C@@H](CC2=NCCc3cc(F)ccc32)C1 | i | i | 32µM | i
Cc1cccc(CC(=O)Nc2cccc(-c3nc4cccnc4s3)c2)c1 | i | i | ? | i
COc1ccc(-c2nc(C3CC3)nc3c2CCN(Cc2ccc(C(F)(F)F)cc2)CC3)cc1 | i | ? | 50.1µM | ?
COc1ccccc1C(=O)Nc1ccnn1C1CCN(c2nccc(N)n2)CC1 | i | i | ? | i
CC(=O)N1CCN(Cc2nnc3cc(-c4nc(-c5ccccc5)no4)ccn23)CC1 | i | i | 6.31µM | i
CCc1[nH]c2c(CNC(=O)C3(C)CCCCO3)cc(F)cc2c1C (stereo not drawn) | i | i | 20µM | i
CN(c1ccccc1)c1cc(=O)c2ccnc(Nc3cccnc3)c2o1 | i | i | ? | i
COc1cc(F)ccc1-c1nc(N2CCOCC2)cc2c1CN(c1ccccc1)C2=O | i | i | 10µM | i
O=C(N[C@@H]1CN(c2ncccn2)C[C@H]1CO)c1cc2ccccc2[nH]1 | i | i | 14.1µM | i
O=C(NCC1CC2c3ccccc3C1c1ccccc12)c1ccc[n+]([O-])c1 (stereo not drawn) | nt | nt | i | nt
Cc1ccc2c(n1)N(C)[C@H](CO)CCN(Cc1ccc(F)cc1)C2 | i | i | 35µM | i
CC(=O)Nc1ccc(S(=O)(=O)N2C[C@@H]3C[C@H](C2)c2ccc(-c4ccccc4C)c(=O)n2C3)cc1 | i | i | 25µM | i
CCc1noc(-c2cccn3c(CNC(=O)Cc4ccccc4Cl)nnc23)n1 | i | i | 20µM | i
CNC(=O)c1cc(-c2ccccc2O)cc2c1OCCN2Cc1cccnc1 | i | i | 32µM | i
Cc1ccc2nc([C@H]3CCN(C4CCC4)C3)[nH]c2c1 | i | ? | 28.2µM | i
SMILES | IP6K1 inh | SNCA expr inh | KDM5B inhibitor | SNCA viab count
COc1cccc(-c2ccnc3nc(CCc4ccccc4)nn23)c1 | i | i | 20µM | i
Cc1cn2nc(C(=O)Nc3ccc4c(c3)OCO4)cc2c(N2CCCC2)n1 | i | i | ? | i
Cc1ccccc1-c1nc(N2CCOCC2)cc2c1CN(Cc1cnn(C)c1)C2=O | i | i | 40µM | i
CN(CC(=O)NC(C)(C)C)C(=O)c1cc2ccccc2oc1=O | nt | nt | i | nt
O=C1COc2ccc(-c3ccccc3)nc2CN1Cc1ccccc1 | i | i | i | i
COCc1ccc(C(=O)N[C@@H]2CCOC[C@H]2OCc2ccccc2)s1 | i | i | i | i
CCOc1ccc2c(n1)CCN(C(=O)Cc1ccccc1)C2 | i | i | i | i[12.5 µM]
c1cc(-c2ccnc3nc(C4CCCCC4)nn23)ccn1 | i | i | 32µM | i

Assay outcomes (PubChem)
